# Reference: PubChem BioAssay
# Test: basal RPMI8226 viability, no added stimulus, profiling panel, cell-based, calcein-AM fluorescence, 48 h, PK04 Diversity Set (AID 1166);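 also: cells grown under basal conditions without added stimulus; test concentration not given here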
# Settings: RPMI8226 myeloma viability, higher = more signal
row,SMILES,z-score
1,CO[C@H]1O[C@H](CO)[C@@H](OC(=O)Nc2ccc(C(F)(F)F)cc2)[C@H](OC(=O)Nc2ccc3c(c2)OCO3)[C@@H]1OC(=O)Nc1ccc2c(c1)OCO2,-3.51
2,COCCOC(=O)N1C(=O)[C@@]2(c3cc(C#Cc4ccc(OC)cc4)ccc31)[C@H](c1ccc(O)cc1)N1[C@H](c3ccccc3)[C@H](c3ccccc3)OC(=O)[C@H]1[C@@H]2C(=O)N1CCc2cc(OC)c(OC)cc2C1,-0.063
3,CCC(CC)C(O)C1C=CC2C(=O)NC(=O)C2N1Nc1ccccn1 (stereo not given),0.0749
4,CN1C(=O)C2C=CC(C(O)C3CC=CCC3)N(N(c3ccccc3)c3ccccc3)C2C1=O (stereo not given),-0.785
5,COc1cc2c(cc1OC)CN(C(=O)[C@H]1[C@@H]3C(=O)O[C@@H](c4ccccc4)[C@@H](c4ccccc4)N3[C@@H](c3ccc(O)cc3)[C@]13C(=O)Nc1ccc(C#CCCO)cc13)CC2,-1.46
6,CCN(CC)c1ccc(N2CC=CC34O[C@@H]5C=CCCOC(=O)C5[C@H]3C(=O)N(CCCCCCO)[C@@H]4C2=O)cc1 (stereo not given in full),0.401
7,Cc1ccc(S[C@]2(C(=O)O)CC(=O)N(C(C)C)[C@@H]2c2ccc(CO)cc2I)cc1,-0.902
8,C=CCNC(=O)[C@H]1[C@@H]2C(=O)O[C@@H](c3ccccc3)[C@@H](c3ccccc3)N2[C@@H](c2ccccc2OCCO)[C@]12C(=O)Nc1ccc(C#CCCO)cc12,-1.91
9,C=C(CC1([C@@H](NP(=O)(c2ccccc2)c2ccccc2)[C@H]2C[C@@H]2CCCC)CC1)c1ccccc1,-3.25
10,O=C1C[C@@](C(=O)NCCN2CCOCC2)(c2ccc([N+](=O)[O-])cc2)[C@@H](c2ccc(CO)cc2)N1CC12CC3CC(CC(C3)C1)C2,-4.23
11,CC(C)[Si](C#Cc1ccc(Oc2ccccc2)cc1)(O[Si](C#Cc1ccc(Oc2ccccc2)cc1)(C(C)C)C(C)C)C(C)C,-0.743
12,O=C(NCCO)C1=C[C@H](Oc2ccccc2I)[C@@H](O)[C@H](N(Cc2ccco2)C(=O)Cc2ccccc2)C1,-1.94
13,COc1ccc(C#Cc2ccc3c(c2)[C@]2(C(=O)N3)[C@H](C(=O)Nc3nc4ccccc4s3)[C@H]3C(=O)O[C@H](c4ccccc4)[C@H](c4ccccc4)N3[C@@H]2c2ccc(O)cc2)cc1,-1.37
14,C=CCOC(=O)[C@H]1[C@@H]2C(=O)O[C@@H](c3ccccc3)[C@@H](c3ccccc3)N2[C@@H](c2ccc(OCCOC(=O)[C@@H]3C[C@@H]4C(=O)N[C@@H](CCCCNC(C)=O)C(=O)N4[C@@H]3c3ccc(O)cc3)cc2)[C@]12C(=O)Nc1ccccc12,-0.133
15,COC(=O)[C@H](Cc1ccccc1)N[C@@H](/C=C/C1CC1)[C@H](O)Cc1ccccc1,-0.507
16,CC(C)N1C(=O)[C@@]2(Cc3ccccc31)c1ccccc1C(=O)N(Cc1ccccc1Cl)[C@H]2c1ccc(CO)cc1,-0.238
17,COC(=O)c1c(CC[C@@H](CO)NC(=O)NCCn2cc(C3(O)CCCC3)nn2)oc(C(C)=O)c1C(=O)OC,0.206
18,Cc1ccc(S[C@]2(C(=O)NCCCN(C)C)CC(=O)N(Cc3cc(C(F)(F)F)cc(C(F)(F)F)c3)[C@@H]2c2ccc(CO)cc2)cc1,0.51
19,CCOC(=O)C1=C[C@@H](C(C)(C)C)N(S(=O)(=O)c2ccc(C)cc2)[C@H]1c1ccc(F)cc1,-3
20,COc1cc2c(cc1OC)CN(C(=O)[C@H]1[C@@H]3C(=O)O[C@@H](c4ccccc4)[C@@H](c4ccccc4)N3[C@@H](c3ccc(O)cc3)[C@]13C(=O)Nc1ccccc13)CC2,-1.47
21,COC(=O)C(CC#Cc1ccc2c(c1)[C@]1(C(=O)N2)[C@H](c2ccc(OCCO)cc2)N2[C@H](c3ccccc3)[C@H](c3ccccc3)OC(=O)[C@H]2[C@@H]1C(=O)Nc1nc2ccccc2s1)C(=O)OC,-2.73
22,COCCOC(=O)N1C(=O)[C@@]2(c3cc(C#CCCO)ccc31)[C@H](C(=O)N1CCCCCCC1)[C@H]1C(=O)O[C@H](c3ccccc3)[C@H](c3ccccc3)N1[C@@H]2c1ccc(OCCO)cc1,-1.54
23,C[N+](C)(C)CCCCCCNC(=O)[C@@H]1C[C@@H]2C(=O)N[C@@H](Cc3ccccc3)C(=O)N2[C@@H]1c1cccc(OCCO)c1,0.925
24,CC(=O)n1cc(C(O)C2C=CC3C(=O)N(c4ccccc4)C(=O)C3N2Nc2ccc([N+](=O)[O-])cc2)c2ccccc21 (stereo not given),-0.315
25,COC(=O)[C@]1(CCC(=O)OC(C)(C)C)N=C(c2ccc(OCCCO)cc2)O[C@@H]1c1ccccc1CN=[N+]=[N-],-3.95
